# From the supplement of paper PMC8728848
# Many of the other results were omitted from the sample, so the strongest signals are more common in it than they were.
# Tests used:
# Assay in all cases: glycan array binding signal (z-score within array); higher = stronger binding
# Details in all cases: glycan notation: IUPAC condensed, linker removed
# Fuc(a1-2)Gal = molecular target: Fuc(a1-2)Gal
# How it was run: (§1)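 Arrays were curated from the Consortium for Functional Glycomics database, 3228 in total, and kept only where the protein sequence was available. Binding is expressed as a within-array Z-score. This score was averaged across arrays of the same protein sequence at different concentrations or buffers and across linkers, and negative values can be read as non-binding.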
# [1] = molecular target: Fuc(a1-2)Gal(b1-3)GalNAc(b1-3)Gal(b1-4)Glc
# How it was run: as §1
# [2] = molecular target: Fuc(a1-2)[GalNAc(a1-3)]Gal
# How it was run: as §1
# Gal(a1-2)Gal = molecular target: Gal(a1-2)Gal
# How it was run: as §1
# [3] = molecular target: Gal(b1-4)GlcNAc(b1-3)Gal(b1-4)GlcNAc
# How it was run: as §1
# [4] = molecular target: Gal(b1-4)GlcNAc(b1-3)Gal(b1-4)[Fuc(a1-3)]GlcNAc(b1-3)Gal(b1-4)[Fuc(a1-3)]GlcNAc
# How it was run: as §1
# [5] = molecular target: Gal(b1-4)GlcNAc(b1-6)[Gal(b1-3)]GlcNAc
# How it was run: as §1
# Gal6S(b1-4)Glc6S = molecular target: Gal6S(b1-4)Glc6S
# How it was run: as §1
# Glc(a1-4)Glc = molecular target: Glc(a1-4)Glc
# How it was run: as §1
# Kdn(a2-3)Gal(b1-3)GlcNAc = molecular target: Kdn(a2-3)Gal(b1-3)GlcNAc
# How it was run: as §1
# [6] = molecular target: Man(a1-2)Man(a1-2)Man(a1-3)[Man(a1-2)Man(a1-3)[Man(a1-2)Man(a1-6)]Man(a1-6)]Man(b1-4)GlcNAc(b1-4)GlcNAc
# How it was run: as §1
# [7] = molecular target: Man(a1-2)Man(a1-2)Man(a1-6)[Man(a1-3)]Man
# How it was run: as §1
# [8] = molecular target: Man(a1-2)Man(a1-3)[Man(a1-2)Man(a1-6)]Man
# How it was run: as §1
# [9] = molecular target: Man(a1-2)Man(a1-3)[Man(a1-3)[Man(a1-6)]Man(a1-6)]Man(b1-4)GlcNAc(b1-4)GlcNAc
# How it was run: as §1
# Neu5Ac(a2-3)Gal = molecular target: Neu5Ac(a2-3)Gal
# How it was run: as §1
# [10] = molecular target: Neu5Ac(a2-3)Gal(b1-3)GlcNAc6S
# How it was run: as §1
# [11] = molecular target: Neu5Ac(a2-3)Gal(b1-3)[Neu5Ac(a2-3)Gal(b1-4)]GlcNAc
# How it was run: as §1
# [12] = molecular target: Neu5Ac(a2-3)Gal(b1-4)GlcNAc(b1-3)Gal(b1-4)GlcNAc
# How it was run: as §1
# [13] = molecular target: Neu5Ac(a2-3)Gal(b1-4)[Fuc(a1-3)]GlcNAc(b1-3)Gal(b1-4)[Fuc(a1-3)]GlcNAc(b1-3)Gal(b1-4)[Fuc(a1-3)]GlcNAc
# How it was run: as §1
# [14] = molecular target: Neu5Ac(a2-3)Gal(b1-4)[Fuc(a1-3)]GlcNAc6S
# How it was run: as §1
# [15] = molecular target: Neu5Ac(a2-6)Gal(b1-4)GlcNAc(b1-2)Man(a1-3)[Neu5Ac(a2-6)Gal(b1-4)GlcNAc(b1-2)Man(a1-6)]Man(b1-4)GlcNAc(b1-4)GlcNAc
# How it was run: as §1
# [16] = molecular target: Neu5Gc(a2-3)Gal(b1-3)GlcNAc
# How it was run: as §1
binder,measurement,setting,value
"CVNH0 (Neurospora crassa), Q7S6U4 (protein) GSHIGPYMSFHVTAEDARIEVRDNRTILFARLRREDGEWNDASYELDQIIGNNDGHFQWGGQNFTETAEDIRFHPKEGAAEQPILRARLRDCNGEFHDRDVNLTEIVENVNGEFQAKF",glycan array binding signal (z-score),Fuc(a1-2)Gal,-0.372
same,glycan array binding signal (z-score),[1],3.75
same,glycan array binding signal (z-score),[2],-0.436
same,glycan array binding signal (z-score),Gal(a1-2)Gal,-0.423
same,glycan array binding signal (z-score),[3],-0.427
same,glycan array binding signal (z-score),[4],-0.186
same,glycan array binding signal (z-score),[5],-0.381
same,glycan array binding signal (z-score),Gal6S(b1-4)Glc6S,-0.362
same,glycan array binding signal (z-score),Glc(a1-4)Glc,-0.391
same,glycan array binding signal (z-score),Kdn(a2-3)Gal(b1-3)GlcNAc,-0.44
same,glycan array binding signal (z-score),[6],3.89
same,glycan array binding signal (z-score),[7],3.68
same,glycan array binding signal (z-score),[8],4.06
same,glycan array binding signal (z-score),[9],-0.376
same,glycan array binding signal (z-score),Neu5Ac(a2-3)Gal,-0.431
same,glycan array binding signal (z-score),[10],0.204
same,glycan array binding signal (z-score),[11],-0.411
same,glycan array binding signal (z-score),[12],-0.351
same,glycan array binding signal (z-score),[13],-0.226
same,glycan array binding signal (z-score),[14],-0.433
same,glycan array binding signal (z-score),[15],-0.408
same,glycan array binding signal (z-score),[16],-0.433
